Assay results from PubChem BioAssay (NCI).
About 83,000 compounds went through this panel and 20% of them were active in at least one assay; those are over-represented in the sample as a whole.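 How to read the values: 0–100, growth inhibition (40 = 60% inhibited); 0, no net growth; -100 to 0, cell death (-40 = 40% of starting cells died; -100 = all dead).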 Calls of active or inactive are those of the source. The calls were made as follows: active = growth percent below 10; inactive = the rest.

What was measured:
Assay in all cases: NCI-60 one-dose screen, 48 h (100 = growth as untreated, 0 = no growth, -100 = all killed)
Settings in all cases: 10 µM
[1] = system: NCI-H23 lung
[2] = system: NCI-H226 lung
[3] = system: NCI-H322M lung
[4] = system: HOP-62 NSCLC
[5] = system: NCI-H460 lung
[6] = system: HOP-92 NSCLC
[7] = system: NCI-H522 lung
[8] = system: A549/ATCC NSCLC
[9] = system: 786-0 renal
[10] = system: COLO 205 colon
[11] = system: DU-145 prostate
[12] = system: K-562 leukemia
[13] = system: MALME-3M melanoma
[14] = system: MDA-MB-231 breast
[15] = system: RXF 393 renal
[16] = system: SF-268 CNS
[17] = system: SF-295 CNS
[18] = system: SF-539 CNS
[19] = system: UACC-257 melanoma
[20] = system: M14 melanoma

Measured: growth

COc1ccc(-c2nc(-c3nc4ccc(OC)cc4[nH]3)c3ccccn23)cc1
inactive: [1] 90.5% | [2] 75.1% | [3] 65% | [4] 63% | [5] 67.7% | [6] 13.9% | [7] 62.8% | [8] 48% | [9] 84.4% | [10] 95.1% | [11] 71.9% | [12] 25.5% | [13] 104% | [14] 83% | [15] 75.7% | [16] 57.5% | [17] 52% | [18] 90.2% | [19] 92.9% | [20] 77.5%

CCOC(=O)[C@@H](Cc1ccccc1)NC(=O)c1[nH]c2ccc(Cl)cc2c(=O)c1C
inactive: [1] 99.7% | [2] 107% | [3] 97.7% | [4] 92.3% | [5] 103% | [6] 100% | [7] 71.8% | [8] 84.1% | [9] 97.4% | [10] 111% | [11] 113% | [12] 86.5% | [13] 107% | [14] 106% | [15] 98.5% | [16] 99.7% | [17] 97.4% | [18] 101% | [19] 81.7% | [20] 97.1%

CCOC(=O)c1c(C)n(-c2ccc(Cl)cc2)c2ccc(OC(=O)/C=C/c3ccccc3)cc12
inactive: [1] 93.3% | [2] 95.1% | [3] 94.8% | [4] 95% | [5] 99.1% | [6] 58% | [7] 82.3% | [8] 67.7% | [9] 94.3% | [10] 93.1% | [11] 91% | [12] 25.4% | [13] 72.9% | [14] 63.4% | [15] 73.7% | [16] 94.1% | [17] 79.4% | [18] 92.7% | [19] 84.2% | [20] 83.1%

O=C1/C(=C/c2ccc(O)cc2)Oc2ccc(Cl)cc21
inactive: [1] 71.4% | [2] 68.8% | [3] 82.8% | [4] 85.6% | [5] 79.6% | [6] 67.1% | [8] 79.7% | [9] 71.4% | [10] 109% | [11] 114% | [12] 96% | [13] 82.4% | [14] 60.1% | [15] 65.6% | [16] 93% | [17] 89.9% | [18] 66.7% | [19] 79% | [20] 93.9%
active: [7] -65%

COc1cc(-c2nc3ccc(C)cc3[nH]2)ccc1OCc1nnc(-c2ccc(CC(C)C)cc2)o1
inactive: [1] 93.2% | [2] 86.9% | [3] 97.2% | [4] 90.6% | [5] 90.8% | [6] 79.4% | [7] 97.4% | [8] 93.5% | [9] 90% | [10] 103% | [11] 101% | [12] 46% | [13] 98% | [14] 88.9% | [15] 71.3% | [16] 105% | [17] 96.3% | [18] 91.7% | [19] 96.8% | [20] 104%

O=C(CCCC(=O)N/N=C/c1cc(Cl)ccc1O)N/N=C\c1cc(Cl)ccc1O
active: [17] -5.9% | [19] -1.55%
inactive: [1] 38.4% | [2] 40.7% | [3] 23.7% | [4] 24.1% | [5] 10.2% | [6] 24.4% | [7] 18.3% | [8] 29.5% | [9] 24.8% | [10] 16.3% | [11] 42.9% | [12] 13.9% | [13] 31.2% | [14] 37.5% | [15] 39.2% | [16] 26.4% | [18] 14.1% | [20] 12.9%

CC(C)/C=N/NC(N)=S
inactive: [1] 96.6% | [2] 95.7% | [3] 101% | [4] 75.6% | [5] 97.4% | [6] 73.1% | [7] 94% | [8] 71.8% | [9] 100% | [10] 103% | [11] 95.3% | [12] 47.3% | [13] 80.3% | [14] 86.2% | [15] 106% | [16] 99.9% | [17] 90.5% | [18] 102% | [19] 40.5% | [20] 84.4%

CCCCCCCCCCCC(=O)NCCCN(C)C
inactive: [1] 90.4% | [2] 109% | [3] 97.1% | [4] 111% | [5] 99.6% | [6] 45.5% | [7] 87.4% | [8] 91.4% | [9] 90.9% | [10] 94.4% | [11] 107% | [12] 59.4% | [13] 111% | [14] 79.1% | [15] 116% | [16] 96.2% | [17] 95.6% | [18] 86.6% | [19] 94.7% | [20] 98.1%
